Laboratory results taken from the OligoGym collection.

target: C1QTNF1; assay: pooled miR-30 sensor sort-seq; sequence = guide strand; details: shRNA
Note: reference of the scale not given here.

Question: Which sensor-assay potency score (higher = more potent) does the source give for TAGGTGTCCAGCTCCTCGCTGA here?
Answer: -0.37

Question: With TCACAGCAGCGCAAGCACCGGG as the sequence, how does the sensor-assay potency score (higher = more potent) read?
Answer: -0.832

Question: How did the sensor-assay potency score (higher = more potent) turn out when AAGATAGTGATGTTGATCTGGG was run?
Answer: -0.107

Question: With TAGCAGTAGAACTTGCCGGTGA as the sequence, how does the sensor-assay potency score (higher = more potent) read?
Answer: 0.148

Question: How did the sensor-assay potency score (higher = more potent) turn out when TTGTTCTTCAGCCCTCTCGGCA was run?
Answer: -1.05

Question: With TTGGAGGCCTCGATCTCCGCGG as the sequence, how does the sensor-assay potency score (higher = more potent) read?
Answer: -1.29

Question: TAGGTCTCCTTCTGGTTCCAGG was tested. Which sensor-assay potency score (higher = more potent) did it give?
Answer: -0.883

Question: With TAGAACTTGCCGGTGAACATGT as the sequence, how does the sensor-assay potency score (higher = more potent) read?
Answer: 0.14

Question: TAGAGGTTCACGAACTCCGTGT was tested. Which sensor-assay potency score (higher = more potent) did it give?
Answer: 0.258

Question: For TGTATTTTTCATGTTGTTCTTC, which sensor-assay potency score (higher = more potent) is on record?
Answer: 0.442

Question: With TCGATCTCCGCGGTCACCCTTC as the sequence, how does the sensor-assay potency score (higher = more potent) read?
Answer: -1.09

Question: With TTCATGTTGTTCTTCAGCCCTC as the sequence, how does the sensor-assay potency score (higher = more potent) read?
Answer: -0.239

target: C1orf101; assay: as above; details: shRNA

Question: How did the sensor-assay potency score (higher = more potent) turn out when TTGGTTTCCTCTAATCTCCTTT was run?
Answer: 0.267

Question: TAACTTAATAGTACTTCTGGTA was tested. Which sensor-assay potency score (higher = more potent) did it give?
Answer: -0.353

Question: How did the sensor-assay potency score (higher = more potent) turn out when TAAAAACACAGCAATCTCCAGA was run?
Answer: -0.0485

Question: With TAACTCTATAGTACCACAGAAA as the sequence, how does the sensor-assay potency score (higher = more potent) read?
Answer: -1.26

Question: TTCATGTAAACAACCACTCTGT was tested. Which sensor-assay potency score (higher = more potent) did it give?
Answer: 0.256

Question: How did the sensor-assay potency score (higher = more potent) turn out when TTGTATTGTGCCATCATCCAAA was run?
Answer: -0.463

Question: How did the sensor-assay potency score (higher = more potent) turn out when TTGACTTCCATGTCTGTGCTTC was run?
Answer: 0.808

Question: For TAAACAACCACTCTGTGCCATA, which sensor-assay potency score (higher = more potent) is on record?
Answer: -0.921

Question: For TAGTGCATCATCTTTTGTCATT, which sensor-assay potency score (higher = more potent) is on record?
Answer: -1.07

Question: For TCTAACTTAATAGTACTTCTGG, which sensor-assay potency score (higher = more potent) is on record?
Answer: 0.677

Question: How did the sensor-assay potency score (higher = more potent) turn out when TTGAATATTCACTAGGTCGAAA was run?
Answer: -0.467

Question: For TTGATAGATTTCCATGTCCTGC, which sensor-assay potency score (higher = more potent) is on record?
Answer: -1.09

target: C1orf105; assay: as above; details: shRNA

Question: How did the sensor-assay potency score (higher = more potent) turn out when TATAACTCATACAATTCTCAAA was run?
Answer: -1.37

Question: Which sensor-assay potency score (higher = more potent) does the source give for TACAATTCTCAAAGGATGCTTT here?
Answer: -0.234

Question: Which sensor-assay potency score (higher = more potent) does the source give for TTGCCTATTGGTTCCTTTCTGG here?
Answer: 0.0888

Question: TTGACATGTGGAGCACAGCTGT was tested. Which sensor-assay potency score (higher = more potent) did it give?
Answer: -0.883

Question: Which sensor-assay potency score (higher = more potent) does the source give for TAGTGAATGTTTTCTGTTGGGA here?
Answer: 0.127

Question: With TTTCATTTCTTGACATGTGGAG as the sequence, how does the sensor-assay potency score (higher = more potent) read?
Answer: 0.0387

Question: Which sensor-assay potency score (higher = more potent) does the source give for TAAGCCAAGGAATCTTGTCAAA here?
Answer: -1.39

Question: Which sensor-assay potency score (higher = more potent) does the source give for TTCTGGGCAAGGAAGAACGTTG here?
Answer: -0.752

Question: AACATCTGGAACTTGAAACAAA was tested. Which sensor-assay potency score (higher = more potent) did it give?
Answer: -0.678

Question: With TTTTCATTTCTTGACATGTGGA as the sequence, how does the sensor-assay potency score (higher = more potent) read?
Answer: -0.589

Question: How did the sensor-assay potency score (higher = more potent) turn out when TTTGGGTTGATGAAGACTCATT was run?
Answer: -1.17

Question: Which sensor-assay potency score (higher = more potent) does the source give for TTCATTTCTTGACATGTGGAGC here?
Answer: -1.06

target: C1orf106; assay: as above; details: shRNA

Question: TTATTGAAGTATTTAGCACTAA was tested. Which sensor-assay potency score (higher = more potent) did it give?
Answer: -0.34

Question: TATTGAAGTATTTAGCACTAAA was tested. Which sensor-assay potency score (higher = more potent) did it give?
Answer: -0.989

Question: TATATAAGGAGATAGAGGCTGT was tested. Which sensor-assay potency score (higher = more potent) did it give?
Answer: 0.0357
